Experimental data as given in PubChem BioAssay AID1159580 (chemical genetic matrix, 2015).
Values joined by “and” are separate entries in the source; they are usually repeats but may differ in a detail not shown here. Equal values may be shown once. Hit rate of the full screen: of about 5,500 compounds, about 2,000 (36%) were called active. Inconclusive results (about 18%) are left out. Rule as the data show it: active = normalized growth mostly below about 0.91 (no sharp cut-off); inconclusive = no clear call, values can overlap the other calls; inactive = mostly above about 0.92. The list shows a part of the results.

Assay: chemical genetic growth profiling, strain panel (AID 1159580);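 also: tested at 20 µM; growth read once vehicle control cultures reached saturation at 30 °C; 1 = growth at the plate median or of vehicle wells; lower values mean less growth of the strain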
Details: growth OD
[1] = S. cerevisiae deletion strains, locus YAL013W, strain DEP1, hits give low values
[2] = S. cerevisiae deletion strains, locus YBR229C, strain ROT2, hits give low values
[3] = S. cerevisiae deletion strains, locus YDL101C, strain DUN1, hits give low values
[4] = S. cerevisiae deletion strains, locus YDR150W, strain NUM1, hits give low values
[5] = S. cerevisiae deletion strains, locus YEL061C, strain CIN8, hits give low values
[6] = S. cerevisiae deletion strains, locus YGR078C, strain PAC10, hits give low values
[7] = S. cerevisiae deletion strains, locus YGR229C, strain SMI1, hits give low values
[8] = S. cerevisiae deletion strains, locus YHR030C, strain SLT2, hits give low values
[9] = S. cerevisiae deletion strains, locus YJR043C, strain POL32, hits give low values
[10] = S. cerevisiae deletion strains, locus YJR075W, strain HOC1, hits give low values
[11] = S. cerevisiae deletion strains, locus YLR039C, strain RIC1, hits give low values
[12] = S. cerevisiae deletion strains, locus YLR262C, strain YPT6, hits give low values
[13] = S. cerevisiae deletion strains, locus YMR263W, strain SAP30, hits give low values
[14] = S. cerevisiae deletion strains, locus YMR307W, strain GAS1, hits give low values
[15] = S. cerevisiae deletion strains, locus YNL153C, strain GIM3, hits give low values
[16] = S. cerevisiae deletion strains, locus YNL322C, strain KRE1, hits give low values
[17] = S. cerevisiae deletion strains, locus YOL006C, strain TOP1, hits give low values
[18] = S. cerevisiae deletion strains, locus YPL055C, strain LGE1, hits give low values
[19] = S. cerevisiae deletion strains, locus YPL241C, strain CIN2, hits give low values
[20] = S. cerevisiae strains, strain wild type, hits give low values

Measured: normalized growth

Cc1c(-c2csc(-c3ccc(Cl)cc3)n2)sc2ccc(Cl)cc12
inactive: [1] 1.03 | [2] 1.03 | [3] 1.05 | [4] 1.01 | [5] 0.996 | [6] 1.04 | [7] 1.03 | [8] 1.07 | S. cerevisiae deletion strains, locus YHR087W, strain rtc3, hits give low values 1.03 | [9] 1.04 | [10] 1.02 | [11] 1.07 | S. cerevisiae deletion strains, locus YLR058C, strain SHM2 (second series), hits give low values 1.05 | S. cerevisiae deletion strains, locus YLR085C, strain ARP6, hits give low values 1.05 | [12] 1.09 | S. cerevisiae deletion strains, locus YML094W, strain GIM5, hits give low values 1.04 | S. cerevisiae deletion strains, locus YMR219W, strain ESC1, hits give low values 1.04 | [13] 1.02 | [14] 1.07 | [15] 1.02 | S. cerevisiae deletion strains, locus YNL298W, strain CLA4 (second series), hits give low values 1.09 | [16] 1.04 | S. cerevisiae deletion strains, locus YNR030W, strain Alg12, hits give low values 1.04 | [17] 1.1 | [18] 0.999 | [19] 1.03 | S. cerevisiae deletion strains, locus YPR135W, strain CTF4, hits give low values 1.07 | [20] 1.04

O[C@H]1[C@H](O)[C@@H](O)C2OC[C@H]1O2
active: S. cerevisiae deletion strains, locus YDL185W, strain tfp1, hits give low values 0.901
inactive: [1] 1 | S. cerevisiae deletion strains, locus YBR021W, strain FUR4, hits give low values 1.03 | [2] 0.961 | S. cerevisiae deletion strains, locus YCL029C, strain bik1, hits give low values 0.986 | S. cerevisiae deletion strains, locus YDL035C, strain GPR1, hits give low values 0.986 | S. cerevisiae deletion strains, locus YDL074C, strain BRE1, hits give low values 0.929 | [3] 0.943 | S. cerevisiae deletion strains, locus YDL134C, strain PPH21, hits give low values 0.99 | S. cerevisiae deletion strains, locus YDL192W, strain arf1, hits give low values 0.986 | S. cerevisiae deletion strains, locus YDR101C, strain arx1, hits give low values 0.994 | [4] 0.992 | S. cerevisiae deletion strains, locus YDR162C, strain NBP2, hits give low values 0.918 | S. cerevisiae deletion strains, locus YDR318W, strain mcm21, hits give low values 0.998 | S. cerevisiae deletion strains, locus YDR388W, hits give low values 0.992 | S. cerevisiae deletion strains, locus YDR502C, strain sam2, hits give low values 0.983 | [5] 0.986 | S. cerevisiae deletion strains, locus YER110C, hits give low values 0.983 | S. cerevisiae deletion strains, locus YER155C, strain BEM2, hits give low values 0.988 | S. cerevisiae deletion strains, locus YER167W, strain BCK2, hits give low values 1 | S. cerevisiae deletion strains, locus YGL078C, strain dbp3, hits give low values 0.987 | S. cerevisiae deletion strains, locus YGL086W, strain mad1, hits give low values 1 | S. cerevisiae deletion strains, locus YGL248W, strain PDE1, hits give low values 0.975 | [6] 0.951 | S. cerevisiae deletion strains, locus YGR135W, strain pre9, hits give low values 0.982 | [7] 0.975 | S. cerevisiae deletion strains, locus YGR252W, strain gcn5, hits give low values 1 | [8] 1 and 0.967 | S. cerevisiae deletion strains, locus YHR079C, strain IRE1 (second series), hits give low values 0.999 | S. cerevisiae deletion strains, locus YHR079C, strain IRE1, hits give low values 0.967 | S. cerevisiae deletion strains, locus YHR094C, strain hxt1, hits give low values 1 | S. cerevisiae deletion strains, locus YHR129C, strain ARP1, hits give low values 0.993 | S. cerevisiae deletion strains, locus YHR200W, strain rpn10, hits give low values 0.992 | S. cerevisiae deletion strains, locus YIL066C, strain RNR3, hits give low values 0.98 | S. cerevisiae deletion strains, locus YIL073C, strain SPO22, hits give low values 1.01 | S. cerevisiae deletion strains, locus YIL125W, strain kgd1, hits give low values 0.988 | S. cerevisiae deletion strains, locus YIR030C, strain dcg1, hits give low values 0.983 | S. cerevisiae deletion strains, locus YJL095W, strain BCK1, hits give low values 0.98 and 0.977 | S. cerevisiae deletion strains, locus YJL134W, strain LCB3, hits give low values 0.984 | S. cerevisiae deletion strains, locus YJL168C, strain set2, hits give low values 0.982 | S. cerevisiae deletion strains, locus YJL187C, strain SWE1 (second series), hits give low values 0.972 | [9] 0.999 | S. cerevisiae deletion strains, locus YJR066W, strain TOR1, hits give low values 0.919 | [10] 0.936 | S. cerevisiae deletion strains, locus YKL009W, strain mrt4, hits give low values 0.977 | S. cerevisiae deletion strains, locus YKL068W, hits give low values 0.982 | S. cerevisiae deletion strains, locus YKL085W, strain MDH1 (second series), hits give low values 1.02 | S. cerevisiae deletion strains, locus YKL085W, strain MDH1, hits give low values 1.02 | S. cerevisiae deletion strains, locus YKL190W, strain CNB1, hits give low values 0.98 | S. cerevisiae deletion strains, locus YKR001C, strain vps1, hits give low values 0.998 | [11] 0.968 | S. cerevisiae deletion strains, locus YLR058C, strain SHM2, hits give low values 0.972 | S. cerevisiae deletion strains, locus YLR102C, strain apc9, hits give low values 0.984 | S. cerevisiae deletion strains, locus YLR113W, strain HOG1, hits give low values 0.999 | [12] 0.935 | S. cerevisiae deletion strains, locus YLR268W, strain sec22, hits give low values 0.963 | S. cerevisiae deletion strains, locus YLR330W, strain CHS5, hits give low values 0.988 | S. cerevisiae deletion strains, locus YLR342W, strain FKS1 (second series), hits give low values 1.04 | S. cerevisiae deletion strains, locus YLR371W, strain rom2, hits give low values 0.938 | S. cerevisiae deletion strains, locus YLR418C, strain cdc73, hits give low values 0.961 | S. cerevisiae deletion strains, locus YML016C, strain PPZ1, hits give low values 0.983 | S. cerevisiae deletion strains, locus YML032C, strain rad52, hits give low values 1 | S. cerevisiae deletion strains, locus YML124C, strain tub3, hits give low values 0.992 | S. cerevisiae deletion strains, locus YMR078C, strain ctf18, hits give low values 0.987 | S. cerevisiae deletion strains, locus YMR223W, strain ubp8, hits give low values 1.01 | [13] 0.94 | [14] 1.04 | S. cerevisiae deletion strains, locus YNL067W, strain RPL9B, hits give low values 0.951 | S. cerevisiae deletion strains, locus YNL128W, strain TEP1, hits give low values 0.926 | [15] 0.97 | S. cerevisiae deletion strains, locus YNL183C, strain NPR1, hits give low values 0.905 | S. cerevisiae deletion strains, locus YNL233W, strain BNI4, hits give low values 0.978 | S. cerevisiae deletion strains, locus YNL250W, strain rad50, hits give low values 0.992 | S. cerevisiae deletion strains, locus YNL271C, strain bni1, hits give low values 0.984 | S. cerevisiae deletion strains, locus YNL298W, strain CLA4, hits give low values 1 | S. cerevisiae deletion strains, locus YNL307C, strain MCK1, hits give low values 1 | [16] 0.967 | S. cerevisiae deletion strains, locus YNR052C, strain pop2, hits give low values 0.978 | [17] 0.935 | S. cerevisiae deletion strains, locus YOL012C, strain htz1 0.683 | S. cerevisiae deletion strains, locus YOL147C, strain pex11, hits give low values 0.997 | S. cerevisiae deletion strains, locus YOR061W, strain CKA2, hits give low values 0.952 | S. cerevisiae deletion strains, locus YOR069W, strain VPS5, hits give low values 0.99 | S. cerevisiae deletion strains, locus YOR136W, strain idh2, hits give low values 0.99 | S. cerevisiae deletion strains, locus YOR144C, strain elg1, hits give low values 0.983 | S. cerevisiae deletion strains, locus YOR184W, strain ser1, hits give low values 1.01 | S. cerevisiae deletion strains, locus YOR231W, strain MKK1, hits give low values 0.98 | S. cerevisiae deletion strains, locus YOR316C, strain cot1, hits give low values 0.977 | [18] 0.931 | [19] 0.983 | S. cerevisiae deletion strains, locus YPL256C, strain CLN2, hits give low values 0.972 | S. cerevisiae deletion strains, locus YPR119W, strain clb2, hits give low values 0.992 | S. cerevisiae deletion strains, locus YPR141C, strain kar3, hits give low values 0.969 | S. cerevisiae deletion strains, locus YPR163C, strain tif3, hits give low values 0.995 | S. cerevisiae deletion strains, locus YPR167C, strain met16, hits give low values 0.972 | S. cerevisiae deletion strains, strain wtn01, hits give low values 0.943 | [20] 1.01
